Measurements published in paper PMC7862700, “An all-to-all approach to the identification of sequence-specific readers for epigenetic DNA modifications on cytosine”.

Each sequence was assayed against T1, ETV3 (Homo sapiens, UniProt P41162-2 1-143) (assay: DAPPL (digital affinity profiling via proximity ligation, sequencing); 10 mM Tris-HCl pH 7.5, 50 mM NaCl, 1 mM DTT, 4% glycerol, room temperature, 30 min; GST-TFs on glutathione beads, 16-mer random dsDNA library, 0.1% formaldehyde crosslink after washing; high values mean tight binding). Details: protein: recombinant; tags: N-terminal GST; dsDNA, one strand shown.
T1 sequence: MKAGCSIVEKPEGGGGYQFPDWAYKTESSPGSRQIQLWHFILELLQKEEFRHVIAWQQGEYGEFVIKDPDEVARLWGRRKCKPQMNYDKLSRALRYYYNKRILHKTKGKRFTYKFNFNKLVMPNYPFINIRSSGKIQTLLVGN
How it was run: (§1)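 Beads coated with glutathione captured GST-fused human transcription factors that had been expressed in yeast, and the factors were then given DNA barcodes and pooled with a tag-only sample. The pools were incubated with 200 nmole of a random double-stranded 16-mer DNA library in Tris/NaCl/DTT/glycerol buffer for 30 min at room temperature, washed, crosslinked with 0.1% formaldehyde and proximity-ligated with BsaI/T4 ligase at 37 °C for 1 h. PCR amplification and Illumina NextSeq500 sequencing came last. Binding signal is each hexamer's read frequency for a factor divided by its frequency for the tag-only sample.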

**Q.** How did the binding signal turn out when GGTCTA was run?
**A.** 1.05 fold enrichment (6-mer frequency, TF over GST control)

**Q.** For CACCAT, which binding signal is on record?
**A.** 1.05 fold enrichment (6-mer frequency, TF over GST control)

**Q.** Which binding signal does the source give for TGACGC here?
**A.** 1.15 fold enrichment (6-mer frequency, TF over GST control)

**Q.** With CGCACT as the sequence, how does the binding signal read?
**A.** 1.39 fold enrichment (6-mer frequency, TF over GST control)

**Q.** TTGGCC was tested. Which binding signal did it give?
**A.** 1.05 fold enrichment (6-mer frequency, TF over GST control)

**Q.** How did the binding signal turn out when CTATGT was run?
**A.** 1.15 fold enrichment (6-mer frequency, TF over GST control)

**Q.** GGAAGC was tested. Which binding signal did it give?
**A.** 1.69 fold enrichment (6-mer frequency, TF over GST control)

**Q.** ACCCAC was tested. Which binding signal did it give?
**A.** 1.13 fold enrichment (6-mer frequency, TF over GST control)

**Q.** TGAACC was tested. Which binding signal did it give?
**A.** 1.12 fold enrichment (6-mer frequency, TF over GST control)

**Q.** For CCACAT, which binding signal is on record?
**A.** 1.17 fold enrichment (6-mer frequency, TF over GST control)

**Q.** With AAGTCA as the sequence, how does the binding signal read?
**A.** 1.15 fold enrichment (6-mer frequency, TF over GST control)

**Q.** How did the binding signal turn out when CGTTAT was run?
**A.** 1.18 fold enrichment (6-mer frequency, TF over GST control)

**Q.** With CACCCG as the sequence, how does the binding signal read?
**A.** 1.25 fold enrichment (6-mer frequency, TF over GST control)

**Q.** With ACCCGG as the sequence, how does the binding signal read?
**A.** 1.82 fold enrichment (6-mer frequency, TF over GST control)

**Q.** Which binding signal does the source give for ACCGCT here?
**A.** 1.04 fold enrichment (6-mer frequency, TF over GST control)

**Q.** With TGCACG as the sequence, how does the binding signal read?
**A.** 1.13 fold enrichment (6-mer frequency, TF over GST control)

**Q.** With TGCTGA as the sequence, how does the binding signal read?
**A.** 1.12 fold enrichment (6-mer frequency, TF over GST control)

**Q.** How did the binding signal turn out when TCATGG was run?
**A.** 1.11 fold enrichment (6-mer frequency, TF over GST control)

**Q.** CCCACC was tested. Which binding signal did it give?
**A.** 1.06 fold enrichment (6-mer frequency, TF over GST control)

**Q.** With GCGGAA as the sequence, how does the binding signal read?
**A.** 1.55 fold enrichment (6-mer frequency, TF over GST control)

**Q.** TCAATG was tested. Which binding signal did it give?
**A.** 1.06 fold enrichment (6-mer frequency, TF over GST control)

**Q.** How did the binding signal turn out when ACCGCC was run?
**A.** 1.44 fold enrichment (6-mer frequency, TF over GST control)

**Q.** For GTTTTG, which binding signal is on record?
**A.** 1.13 fold enrichment (6-mer frequency, TF over GST control)

**Q.** GTTTCA was tested. Which binding signal did it give?
**A.** 1.3 fold enrichment (6-mer frequency, TF over GST control)

**Q.** With ACCCCC as the sequence, how does the binding signal read?
**A.** 1.21 fold enrichment (6-mer frequency, TF over GST control)

**Q.** How did the binding signal turn out when CGGTTT was run?
**A.** 1.22 fold enrichment (6-mer frequency, TF over GST control)

**Q.** CGGAAA was tested. Which binding signal did it give?
**A.** 2.26 fold enrichment (6-mer frequency, TF over GST control)

**Q.** For CCTTGT, which binding signal is on record?
**A.** 1.31 fold enrichment (6-mer frequency, TF over GST control)

**Q.** For TGCAAT, which binding signal is on record?
**A.** 1.15 fold enrichment (6-mer frequency, TF over GST control)

**Q.** With TTGTTG as the sequence, how does the binding signal read?
**A.** 1.19 fold enrichment (6-mer frequency, TF over GST control)

**Q.** How did the binding signal turn out when ATCACA was run?
**A.** 1.09 fold enrichment (6-mer frequency, TF over GST control)

**Q.** Which binding signal does the source give for GGTGTT here?
**A.** 1.05 fold enrichment (6-mer frequency, TF over GST control)

**Q.** Which binding signal does the source give for GTGTTT here?
**A.** 1.15 fold enrichment (6-mer frequency, TF over GST control)

**Q.** How did the binding signal turn out when CCAACA was run?
**A.** 1.1 fold enrichment (6-mer frequency, TF over GST control)

**Q.** Which binding signal does the source give for TGTCCA here?
**A.** 1.13 fold enrichment (6-mer frequency, TF over GST control)

**Q.** With CTGCAC as the sequence, how does the binding signal read?
**A.** 1.23 fold enrichment (6-mer frequency, TF over GST control)

**Q.** Which binding signal does the source give for TTGGGC here?
**A.** 1.04 fold enrichment (6-mer frequency, TF over GST control)

What follows are sequences tested against ETV6 (Homo sapiens, UniProt P41212 1-452) in the same assay as above. Details: protein: recombinant; tags: N-terminal GST; dsDNA, one strand shown.
Sequence of ETV6 (P41212 whole entry): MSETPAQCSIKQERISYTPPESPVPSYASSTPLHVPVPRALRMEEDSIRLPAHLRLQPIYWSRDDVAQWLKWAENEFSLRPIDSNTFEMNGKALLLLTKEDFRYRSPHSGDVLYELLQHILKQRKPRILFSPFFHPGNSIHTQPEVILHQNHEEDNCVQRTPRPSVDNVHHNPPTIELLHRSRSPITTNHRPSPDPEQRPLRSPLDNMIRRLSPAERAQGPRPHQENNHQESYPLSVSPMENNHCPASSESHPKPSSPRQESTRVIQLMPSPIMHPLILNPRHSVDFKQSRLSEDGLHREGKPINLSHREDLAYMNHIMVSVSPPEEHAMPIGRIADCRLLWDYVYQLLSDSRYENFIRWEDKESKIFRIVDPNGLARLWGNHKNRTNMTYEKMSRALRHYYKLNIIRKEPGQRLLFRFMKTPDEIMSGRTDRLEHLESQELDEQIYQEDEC
How it was run: as §1

**Q.** With GGTCTA as the sequence, how does the binding signal read?
**A.** 1.04 fold enrichment (6-mer frequency, TF over GST control)

**Q.** With CACCAT as the sequence, how does the binding signal read?
**A.** 1.04 fold enrichment (6-mer frequency, TF over GST control)

**Q.** With TGACGC as the sequence, how does the binding signal read?
**A.** 1.19 fold enrichment (6-mer frequency, TF over GST control)

**Q.** CGCACT was tested. Which binding signal did it give?
**A.** 1.25 fold enrichment (6-mer frequency, TF over GST control)

**Q.** TTGGCC was tested. Which binding signal did it give?
**A.** 1.05 fold enrichment (6-mer frequency, TF over GST control)

**Q.** How did the binding signal turn out when GGAAGC was run?
**A.** 1.92 fold enrichment (6-mer frequency, TF over GST control)

**Q.** With ACCCAC as the sequence, how does the binding signal read?
**A.** 1.2 fold enrichment (6-mer frequency, TF over GST control)

**Q.** For TGAACC, which binding signal is on record?
**A.** 1.11 fold enrichment (6-mer frequency, TF over GST control)

**Q.** With CCACAT as the sequence, how does the binding signal read?
**A.** 1.2 fold enrichment (6-mer frequency, TF over GST control)

**Q.** How did the binding signal turn out when AAGTCA was run?
**A.** 1.26 fold enrichment (6-mer frequency, TF over GST control)

**Q.** CGTTAT was tested. Which binding signal did it give?
**A.** 1.09 fold enrichment (6-mer frequency, TF over GST control)

**Q.** CACCCG was tested. Which binding signal did it give?
**A.** 1.11 fold enrichment (6-mer frequency, TF over GST control)

**Q.** Which binding signal does the source give for ACCCGG here?
**A.** 1.7 fold enrichment (6-mer frequency, TF over GST control)

**Q.** With ACCGCT as the sequence, how does the binding signal read?
**A.** 1.15 fold enrichment (6-mer frequency, TF over GST control)

**Q.** TGCACG was tested. Which binding signal did it give?
**A.** 1.06 fold enrichment (6-mer frequency, TF over GST control)

**Q.** Which binding signal does the source give for TGCTGA here?
**A.** 1.01 fold enrichment (6-mer frequency, TF over GST control)

**Q.** With TCATGG as the sequence, how does the binding signal read?
**A.** 1.11 fold enrichment (6-mer frequency, TF over GST control)

**Q.** With CCCACC as the sequence, how does the binding signal read?
**A.** 1.12 fold enrichment (6-mer frequency, TF over GST control)

**Q.** How did the binding signal turn out when GCGGAA was run?
**A.** 1.58 fold enrichment (6-mer frequency, TF over GST control)

**Q.** TCAATG was tested. Which binding signal did it give?
**A.** 1.05 fold enrichment (6-mer frequency, TF over GST control)

**Q.** ACCGCC was tested. Which binding signal did it give?
**A.** 1.26 fold enrichment (6-mer frequency, TF over GST control)

**Q.** Which binding signal does the source give for TCAGCA here?
**A.** 1.02 fold enrichment (6-mer frequency, TF over GST control)

**Q.** Which binding signal does the source give for GTTTTG here?
**A.** 1.15 fold enrichment (6-mer frequency, TF over GST control)

**Q.** With GTTTCA as the sequence, how does the binding signal read?
**A.** 1.21 fold enrichment (6-mer frequency, TF over GST control)

**Q.** Which binding signal does the source give for ACCCCC here?
**A.** 1.06 fold enrichment (6-mer frequency, TF over GST control)

**Q.** How did the binding signal turn out when CGGTTT was run?
**A.** 1.23 fold enrichment (6-mer frequency, TF over GST control)

**Q.** With CGGAAA as the sequence, how does the binding signal read?
**A.** 2.53 fold enrichment (6-mer frequency, TF over GST control)

**Q.** With GTAATG as the sequence, how does the binding signal read?
**A.** 1.03 fold enrichment (6-mer frequency, TF over GST control)

**Q.** Which binding signal does the source give for CCTTGT here?
**A.** 1.06 fold enrichment (6-mer frequency, TF over GST control)

**Q.** For TGCAAT, which binding signal is on record?
**A.** 1.17 fold enrichment (6-mer frequency, TF over GST control)

**Q.** TTGTTG was tested. Which binding signal did it give?
**A.** 1.07 fold enrichment (6-mer frequency, TF over GST control)

**Q.** ATCACA was tested. Which binding signal did it give?
**A.** 1.13 fold enrichment (6-mer frequency, TF over GST control)

**Q.** How did the binding signal turn out when GGTGTT was run?
**A.** 1.1 fold enrichment (6-mer frequency, TF over GST control)

**Q.** With GTGTTT as the sequence, how does the binding signal read?
**A.** 1.2 fold enrichment (6-mer frequency, TF over GST control)

**Q.** For TGTCCA, which binding signal is on record?
**A.** 1.12 fold enrichment (6-mer frequency, TF over GST control)

**Q.** CTGCAC was tested. Which binding signal did it give?
**A.** 1.24 fold enrichment (6-mer frequency, TF over GST control)

**Q.** TTGGGC was tested. Which binding signal did it give?
**A.** 1.11 fold enrichment (6-mer frequency, TF over GST control)
